From PubChem BioAssay (EPA / NIEHS) come the findings set out here.

Molecules are shown by their SMILES. Where “and” joins values, the source holds several entries; their conditions need not be identical. Equal entries are not always repeated. Results filed as inconclusive are left out. Calls of active or inactive are those of the source. Rule for the calls, unless noted: active = hit-call score of the fitted dose curve at least 0.9, where 1 is the maximum; inconclusive = response in the unintended direction; inactive = score below 0.9.

The nature of assay [1]: CCTE_Shafer_MEA_acute_cross_correlation_HWHM: CCTE's Neural Acute Assay for Cross Correlation at Half Width at Half Maximum, Shafer Lab (AID 2284026; active = hit-call score of the fitted dose curve at least 0.9, where 1 is the maximum; inactive = score below 0.9;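 note: percent change per well from pre-dose baseline in spike cross-correlogram half width; hits are a decrease in cross-correlogram half width relative to DMSO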;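 for outcome: spontaneous network firing of rat primary cortical neurons on multiwell microelectrode arrays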). The essentials:
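Rat cortical neuron cultures on microelectrode arrays were equilibrated 20 min at 37 C, recorded 40 min at baseline, then 40 min after compound addition (0.03-40 uM, ≥3 wells). Spikes were detected at 8x rms noise after 300-5000 Hz band-pass filtering.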

A short description of assay [2]: CCTE_Shafer_MEA_acute_synchrony_index: CCTE's Neural Acute Assay for Synchrony, Shafer Lab (AID 2284027; active = hit-call score of the fitted dose curve at least 0.9, where 1 is the maximum; inactive = score below 0.9;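 note: network synchrony index of spontaneous spiking in primary rat cortical neurons on MEAs; fitted for loss of signal so actives lower synchrony relative to DMSO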). The essentials:
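Rat cortical cultures, DIV 13/15; spikes detected at 8x rms noise, 300-5000 Hz band-pass. Compound 0.03-40 uM, ≥3 wells; 40-min pre- and post-exposure recordings, 37 C. Readout: % change in synchrony index; loss-of-signal fit vs DMSO.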

The target in assay [3] is Estrogen receptor (Homo sapiens) (UniProt P03372). Nature of the assay: CCTE_Deisenroth_AIME_384WELL_LUC_Active: CCTE's 384-well Estrogen Receptor Transactivation Assay with AIME metabolic competence (ERTA luciferase; metabolism positive), Deisenroth Lab (AID 2284030). The essentials:
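AIME metabolism-positive mode: chemicals 0.002 - 200 uM, 2 h with alginate-bound PB/BNF-induced rat S9 → medium to VM7Luc4E2 ERTA, 24 h → luciferase. Positive fit vs 17beta-estradiol; n=4 typical.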

Assay [4] in a line: CCTE_Deisenroth_AIME_384WELL_CTox_Active: Cytotoxicity Assessment (CTOX) in CCTE's 384-well Estrogen Receptor Transactivation Assay with AIME metabolic competence (metabolism positive), Deisenroth Lab (AID 2284037).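 Note: chemicals first conditioned 2 h by alginate-bound induced rat liver S9 before cells; activity means signal loss indicating cell death.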 Put shortly: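 Cytotoxicity in VM7Luc4E2 breast cells, 24 hour, measured as protease-substrate fluorescence loss, after 2-hour metabolic conditioning with induced rat hepatic S9 in alginate microspheres. Concentrations 0.002 - 200 uM, 10 points, bidirectional fitting.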

In assay [5] the target is Estrogen receptor (Homo sapiens) (UniProt P03372). Nature of the assay: CCTE_Deisenroth_AIME_384WELL_LUC_Inactive: CCTE's 384-well Estrogen Receptor Transactivation Assay without AIME metabolic competence (ERTA luciferase; metabolism negative), Deisenroth Lab (AID 2284038).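 Note: hits raise estrogen receptor luciferase signal so potencies reflect agonists.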 The essentials:
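Metabolism-negative mode: AIME lids stamped in alginate-water, no hepatic S9. 2 h chemical incubation → medium onto VM7Luc4E2 ERTA, 24 h. Readout luciferase luminescence; gain-of-signal fit vs 17beta-estradiol. Conc. 0.002 - 200 uM.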

A short description of assay [6]: CCTE_Shafer_MEA_dev_per_burst_spike_percent: CCTE's Neural Network Formation Assay for Percent of Spikes in a Burst, Shafer Lab (AID 2284032; active = hit-call score of the fitted dose curve at least 0.9, where 1 is the maximum; inactive = score below 0.9;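 for AC50: fitted as a decrease in burst spike percentage below DMSO baseline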). The essentials: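 Value is trapezoidal AUC over recordings on days 5, 7, 9 and 12 of the well-mean fraction of spikes falling in single-electrode bursts; rat cortical cultures exposed continuously from plating, treatment renewed DIV 5 and 9, fitted downward against DMSO.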

A short description of assay [7]: CCTE_Shafer_MEA_dev_active_electrodes_number: CCTE's Neural Network Formation Assay for Number of Active Electrodes, Shafer Lab (AID 2284040).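 For AC50: potency for loss of active electrodes versus DMSO so lower counts are hits.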 Put shortly:
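Developing rat cortical networks on MEAs, exposed DIV 0–12. Value is the AUC of active-electrode counts (≥5 spikes/min) from days 5, 7, 9, 12, relative to DMSO.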

Assay [8] is described as follows: CCTE_Deisenroth_AIME_384WELL_CTox_Inactive: Cytotoxicity Assessment (CTOX) in CCTE's 384-well Estrogen Receptor Transactivation Assay without AIME metabolic competence (metabolism negative), Deisenroth Lab (AID 2284039).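 Note: cell viability via live-cell protease substrate cleaved to fluorescent probe; cells exposed 24 h to medium preincubated 2 h with alginate-water beads without S9; loss of fluorescence signal means loss of viability.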 The essentials: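 Metabolism-negative arm: chemicals (10-point, 0.002 - 200 uM) preincubated 2 h with alginate-water lids, medium moved onto VM7Luc4E2 cells for 24 h. Fluorescent live-cell protease readout; bidirectional curve fit.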

The nature of assay [9]: CCTE_Deisenroth_AIME_96WELL_CTox_Active: Cytotoxicity Assessment (CTOX) in CCTE's 96-well Estrogen Receptor Transactivation Assay with AIME metabolic competence (metabolism positive), Deisenroth Lab (AID 2284028). Put shortly:
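Cytotoxicity in VM7Luc4E2 breast cells after 24 h exposure to medium from a 2 h metabolic pre-incubation with induced rat hepatic S9 in alginate microspheres; fluorescent live-cell protease readout, 10-point series 0.002–200 uM, n=4.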

Assay [10] is described as follows: CCTE_Deisenroth_AIME_96WELL_CTox_Inactive: Cytotoxicity Assessment (CTOX) in CCTE's 96-well Estrogen Receptor Transactivation Assay without AIME metabolic competence (metabolism negative), Deisenroth Lab (AID 2284029). The essentials: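 Cytotoxicity in VM7Luc4E2 breast cells was scored as loss of fluorescent signal from a live-cell protease substrate 24 h after exposure, using bidirectional curve fitting. Test media came from a 2 h metabolism-negative pre-incubation (alginate-water, no hepatic S9) of compounds at 0.002-200 uM, with at least four replicates.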

Sequence of Estrogen receptor (Homo sapiens) (P03372 whole entry, looked up): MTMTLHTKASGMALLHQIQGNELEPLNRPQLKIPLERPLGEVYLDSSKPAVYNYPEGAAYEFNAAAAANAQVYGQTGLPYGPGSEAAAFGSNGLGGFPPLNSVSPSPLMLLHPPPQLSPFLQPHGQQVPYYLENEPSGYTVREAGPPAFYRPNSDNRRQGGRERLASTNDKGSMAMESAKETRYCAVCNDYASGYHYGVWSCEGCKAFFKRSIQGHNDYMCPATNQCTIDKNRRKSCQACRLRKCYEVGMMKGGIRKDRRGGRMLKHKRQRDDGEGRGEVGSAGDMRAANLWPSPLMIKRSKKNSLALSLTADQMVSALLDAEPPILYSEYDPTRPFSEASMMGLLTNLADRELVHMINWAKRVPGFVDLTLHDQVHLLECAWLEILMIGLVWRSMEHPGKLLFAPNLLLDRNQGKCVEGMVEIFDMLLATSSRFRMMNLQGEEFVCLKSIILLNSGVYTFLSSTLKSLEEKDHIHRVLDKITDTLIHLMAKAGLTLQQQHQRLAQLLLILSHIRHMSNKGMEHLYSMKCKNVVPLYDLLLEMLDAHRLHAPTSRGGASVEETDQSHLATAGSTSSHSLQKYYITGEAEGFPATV

The AC50 is the midpoint of the concentration-response curve, whichever way the signal moves. As for `CC(=O)OC(c1ccccc1)C(Cl)(Cl)Cl` (centres undefined), the AC50 in assay [1] was 24.9 µM (active); in [2], 26.7 µM (active).

For `O=C(Nc1ccc2[nH]ccc2c1)c1cc2cc(F)ccc2n1Cc1cccc(F)c1`, the call in assay [1] and in assay [2] was inactive.

On to `Cc1ccc(N)cc1Cl`, for which the result in assay [3], in [4] and in assay [5] was inactive.

As for `CCC(=O)C(CC(C)N(C)C)(c1ccccc1)c1ccccc1` (centres undefined), in assay [2], the compound was classed as inactive. Also, the results for the AC50 in assay [6] and in assay [7] were 7.25 µM (active) and 3.55 µM (active), respectively.

On to `CC(=O)[O][Hg][c]1ccccc1`, for which the half-maximal activity concentration (AC50) in assay [1] was 33.9 µM (active); in [2], 2.02 µM (active); in assay [6], 0.0114 µM (active); in [4], 66.1 µM (active); in [8], 46.3 µM (active); in assay [7] it was 0.0146 µM (active).

Consider `C=C(C)C(=O)[O][Sn]([CH2]CCC)([CH2]CCC)[CH2]CCC`, for which the outcome in assay [1] was inactive. For the same compound, the values for the AC50 in [2], in [6] and in assay [7] were 0.116 µM (active), 0.0389 µM (active) and 0.0266 µM (active), respectively.

In the case of `CC(C)(c1ccccc1)c1ccc(O)c(C(C)(C)c2ccccc2)c1`, the half-maximal activity concentration (AC50) in assay [1] is 9.24 µM (active); in [2] it was 6.29 µM (active); in assay [4], 93.9 µM (active); in [8] it was 64.6 µM (active).

In the case of `ClC1(Cl)C2(Cl)C3(Cl)C4(Cl)C(Cl)(Cl)C5(Cl)C3(Cl)C1(Cl)C5(Cl)C24Cl` (centres undefined), the compound was classed as inactive in assay [1] and in assay [2]. The AC50 in assay [6] was 3.9 µM (active); in assay [7], 2.07 µM (active).

On to `C[C@]12CCC(=O)C[C@@H]1CC[C@@H]1[C@@H]2CC[C@]2(C)[C@@H](O)CC[C@@H]12`, for which the AC50 in assay [1] was 33.3 µM (active); in assay [2] it was 30.7 µM (active).

As to `CC(C)(C)CC(C)(C)c1ccc(O)cc1`, in assay [1], the AC50 is 36.4 µM (active). For the same compound, the outcome in [2] was inactive.

As to `CCC(C)(C)c1ccc(O)c(C(C)(C)CC)c1`, the half-maximal activity concentration (AC50) is 9.83 µM (active) in assay [1], 20 µM (active) in [2], 102 µM (active) in assay [4] and 75 µM (active) in assay [8].

On to `CC(C)(OO)c1ccccc1`, for which the outcome in assay [1] and in assay [2] was inactive.

Consider `O=C(O)C(Cl)(Cl)Cl`, for which the outcome in assay [1] and in assay [2] was inactive.

Consider `CC(C)(C)c1cc(O)ccc1O`, for which the AC50 in [1] was 29.3 µM (active); in assay [2], 29.9 µM (active); in assay [3] it was 0.000221 µM (active); in [6] it was 10 µM (active); in [4], 137 µM (active); in [5], 0.000233 µM (active). Besides, the AC50 in [8] is 100 µM (active); in assay [7], 6.05 µM (active).

As for `COC(=O)Cc1ccccc1`, the result in assay [1] and in [2] was inactive.

For `CCOP(=S)(OCC)SCSP(=S)(OCC)OCC`, the AC50 in assay [1] is 32.7 µM (active); in assay [2] it was 24.4 µM (active); in [3] it was 13.4 µM (active); in [5], 10.3 µM (active). The compound was classed as inactive in [4] and in [8].

In the case of `C=C(C)C#N`, the call in assay [3], in assay [4] and in assay [5] was inactive.

Take `O=C(O)C(F)(F)C(F)(F)C(F)(F)C(F)(F)C(F)(F)C(F)(F)C(F)(F)C(F)(F)C(F)(F)C(F)(F)F`: the compound was called inactive in assay [1], in assay [2], in assay [6] and in assay [7].

Turning to `CCN1CCC2(CC1)COc1cc3c(cc12)N(C(=O)c1ccc(-c2ccc(-c4nnc(C)o4)cc2C)cc1)CC3`, the AC50 is 31.2 µM (active) in [1] and 17.2 µM (active) in assay [2].

Regarding `OCC(O)CCl` (centres undefined), the AC50 in assay [3] is 0.555 µM (active); in assay [5], 0.124 µM (active). The compound was classed as inactive in [4].

`O=C(OC1CCCCC1)c1ccccc1C(=O)OC1CCCCC1`: the call in assay [9] and in [10] was inactive.

As for `O=C(NCO)NCO`, the call in assay [3], in assay [4] and in [5] was inactive.

As to `O=C1C2(Cl)C3(Cl)C4(Cl)C(Cl)(Cl)C5(Cl)C3(Cl)C1(Cl)C5(Cl)C24Cl` (centres undefined), the AC50 was 7.01 µM (active) in assay [1], 20 µM (active) in assay [2], 4.18 µM (active) in [6] and 4.58 µM (active) in assay [7].

Regarding `CCCCCCCCc1ccc(O)cc1`, the AC50 was 9.18 µM (active) in assay [1] and 20 µM (active) in [2].

With `c1cc[c]([Hg][c]2ccccc2)cc1`, the compound was classed as inactive in assay [5] and in assay [8].

As for `COc1ccc(C=O)cc1`, the call in assay [3], in assay [4], in assay [5] and in assay [8] was inactive.

Consider `C[C@@H]1C[C@@H]([C@H](O)CC2CC(=O)NC(=O)C2)C(=O)[C@@H](C)C1`, for which the AC50 in assay [4] was 28.5 µM (active). Moreover, in assay [8], the compound was classed as inactive.

As to `NC(=O)O`, the result in [3], in [4], in [5] and in assay [8] was inactive.

For `CC1(C)CCC(Cc2ccc(Cl)cc2)C1(O)Cn1cncn1` (centres undefined), the AC50 in assay [4] is 120 µM (active); in assay [8] it was 119 µM (active).

Turning to `CCOP(=S)(OCC)Oc1nc(Cl)c(Cl)cc1Cl`, the concentration at half-maximal activity (AC50) in [6] was 23.3 µM (active) and 15 µM (active) and 21.4 µM (active); in assay [7], 22.5 µM (active) and 6.77 µM (active) and 22.1 µM (active).

On to `CC(C)OC(=O)Nc1ccccc1`, for which the AC50 is 17 µM (active) in [3] and 17.4 µM (active) in [5].

With `O=S(=O)(c1ccc(Cl)cc1)c1ccc(Cl)cc1`, the outcome in [3], in [5] and in assay [8] was inactive.

`O=C(Cc1ccccc1)c1ccccc1`: the AC50 in assay [3] was 112 µM (active); in [5], 72 µM (active). The result in assay [4] and in [8] was inactive.

Consider `COP(=O)(OC)O/C(=C\Cl)c1cc(Cl)c(Cl)cc1Cl`, for which the compound was called inactive in [6] and in assay [5]. Further, the concentration at half-maximal activity (AC50) in assay [4] was 100 µM (active); in assay [8], 100 µM (active); in assay [7], 78.5 µM (active) and 51.5 µM (active).

Consider `COP(=O)(OC)OC`, for which the call in assay [3] and in assay [5] was inactive.

For `O=C(O)C(F)(F)C(F)(F)C(F)(F)C(F)(F)C(F)(F)C(F)(F)F`, the compound was called inactive in assay [6] and in assay [8].

Consider `ClC(Cl)=C(Cl)C(Cl)=C(Cl)Cl`, for which the compound was called inactive in assay [3], in assay [4], in assay [5] and in [8].

As for `NNC(=S)NN`, the result in assay [3], in assay [4], in assay [5] and in [8] was inactive.

Regarding `[O-][Cl+2]([O-])O`, the result in assay [3], in assay [5] and in [8] was inactive.

On to `Oc1cccc2cccnc12`, for which the result in assay [4] and in [8] was inactive.

On to `CCOC(=O)Nc1cccc(OC(=O)Nc2ccccc2)c1`, for which the compound was called inactive in [3] and in assay [5].

Turning to `CNC`, the compound was called inactive in assay [3], in assay [4], in assay [5] and in [8].

Take `O=C1CCCN1`: the outcome in assay [3], in assay [4], in assay [5] and in [8] was inactive.

For the compound `CCCCCCCCSC(=O)Oc1cc(Cl)nnc1-c1ccccc1`, the compound was called inactive in assay [3], in assay [4], in [5] and in assay [8].

Take `CNC(=O)O/N=C/C(C)(C)S(C)=O` (centres undefined): the result in [3] and in [5] was inactive.

For `Cn1sc(Cl)cc1=O`, the AC50 in [6] is 4.02 µM (active); in assay [7], 4.47 µM (active).

Turning to `O=C1C(Cl)=C(Cl)C(=O)c2ccccc21`, the AC50 in [4] was 163 µM (active); in [8], 189 µM (active).

With `CC(=O)c1cc(C(C)(C)C)cc2c1CCC2(C)C`, the outcome in assay [3], in [4], in assay [5] and in assay [8] was inactive.

`CC(=O)C=C(C)C`: the compound was called inactive in [3], in assay [4], in assay [5] and in assay [8].
